Screening results deposited in PubChem by National Center for Advancing Translational Sciences (NCATS).
FH mod = Identification of activators of human fumarate hydratase by quantitative high-throughput screening. Fumarate hydratase, mitochondrial (Homo sapiens), P07954. FH coupled MDH/diaphorase resazurin fluorescence, 15 min. Potency, µM (highest dose often 79.9 µM), inactives show at the top dose activity change, negative = inhibition, hits mostly inhibitors. hit rate 0.22% among 54,000. AID 1347055, 2019; note: potency is the fitted concentration of half-maximal effect; % is set by controls: 0 for no effect and ±100 for the full control effect; the screen sought activators but most active calls are inhibition curves; nearly all actives have a fitted effect of over 45% in size
B2AR arrestin ag = agonists recruiting beta-arrestin to human beta2-adrenergic receptor; P07550; HTLA Tango cells, beta-arrestin recruitment, luciferase luminescence, 18 h; Potency, µM (doses to about 46.1 µM), actives largely listed as activators; 44,000 tested, under 10 active;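 note: potency is the fitted concentration of half-maximal effect; 0% = DMSO and full agonism = EC100 isoproterenol or metaproterenol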
Target sequence (P07550 whole entry, looked up): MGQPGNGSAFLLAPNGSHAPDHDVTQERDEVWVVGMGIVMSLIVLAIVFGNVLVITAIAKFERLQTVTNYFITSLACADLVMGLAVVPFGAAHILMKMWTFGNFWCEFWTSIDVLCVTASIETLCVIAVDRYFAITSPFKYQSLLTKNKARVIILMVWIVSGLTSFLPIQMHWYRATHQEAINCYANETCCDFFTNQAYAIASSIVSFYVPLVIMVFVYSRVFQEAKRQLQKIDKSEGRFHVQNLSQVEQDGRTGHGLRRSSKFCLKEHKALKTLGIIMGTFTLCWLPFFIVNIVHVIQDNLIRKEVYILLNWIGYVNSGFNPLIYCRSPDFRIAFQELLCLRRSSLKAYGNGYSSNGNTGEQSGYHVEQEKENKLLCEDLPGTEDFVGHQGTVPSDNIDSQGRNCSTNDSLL
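Luminescence read-out: arrestin recruitment to recombinant beta2-AR releases tTA, inducing luciferase. Cells exposed 18 hr at 37 degrees C to up to 46 microM compound; %Activity from corrected signal, concentration-response curves classified by r2, magnitude and efficacy.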
HTT-AS promoter = activators of huntingtin-antisense promoter activity. HEK293 HTT-AS promoter firefly luciferase reporter, 24 h; response scale: percent change from vehicle, -100% = no light. Potency, µM (doses to about 57.5 µM), inactives show at the highest dose activity change, positive = activation, actives largely listed as activators. hit rate 0.24% among 48,000; note: potency is the fitted concentration of half-maximal effect; nearly all actives have a fitted effect of over 55% in size
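HEK293 cells carrying firefly luciferase reporters were seeded at 2,500 per well in Opti-MEM and cultured for 24 h. They were then treated with compounds at up to 57.5 uM final for 24 h at 37 degrees C before Dual-Glo luminescence readout.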
HTT promoter inh = inhibits huntingtin promoter activity | HEK293 HTT promoter firefly luciferase reporter, 24 h | Potency, µM (series often up to 57.5 µM), inactives show at the highest dose activity change, negative = inhibition, usual class: inhibitors | hit rate 0.93% among 48,000; note: potency is the fitted concentration of half-maximal effect; nearly all actives have a fitted effect of over 50% in size
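Firefly luciferase readout (Dual-Glo, 10 min RT) after 24 h, 37 °C compound exposure (final up to 57.5 uM) of HEK293 reporter cells cultured 24 h beforehand; PTC124 at 50 uM final as control inhibitor; activity scaled vehicle 0%, zero RLU -100%.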
GALC G270D up = enhancers of human galactocerebrosidase G270D mutant activity in cells; hit rate 0.1% among 45,000; Potency, µM (titrated, usually from 57.5 µM), actives largely listed as activators; P54803; 145M-Twi-hGALC-G270D cells (Twitcher mouse brain line with human GALC G270D), HMU-beta-Gal fluorescence, 48 h; AID 1159614; note: potency is the fitted concentration of half-maximal effect; 0% is about no effect; nearly all actives have a fitted effect of over 65% in size
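Fluorescence readout: HMU-β-gal cleavage by mutant GALC (0.1 mM final, citrate/phosphate pH 5.2 with 1 mg/mL taurocholate), stopped with carbonate/bicarbonate plus Triton X-100. Cells: murine Twitcher 145M-Twi expressing human G270D GALC; qHTS for activators.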
GPR32 ag = GPR32 (DRV1) agonism, beta-arrestin recruitment | hit rate 2.5% among 48,000 | activation, % at 76.9 µM | CHO-K1 GPR32 beta-arrestin PathHunter luminescence, 90 min; zero percent set by DMSO-only wells | O75388;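 active = activation of at least 60% and not above a set upper limit, about 1 call in 100 departs from these limits; inconclusive = activation of 40% to 60%, or above that upper limit; inactive = activation under 40%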; note: 0% is about no effect
Target sequence (O75388 whole entry, looked up): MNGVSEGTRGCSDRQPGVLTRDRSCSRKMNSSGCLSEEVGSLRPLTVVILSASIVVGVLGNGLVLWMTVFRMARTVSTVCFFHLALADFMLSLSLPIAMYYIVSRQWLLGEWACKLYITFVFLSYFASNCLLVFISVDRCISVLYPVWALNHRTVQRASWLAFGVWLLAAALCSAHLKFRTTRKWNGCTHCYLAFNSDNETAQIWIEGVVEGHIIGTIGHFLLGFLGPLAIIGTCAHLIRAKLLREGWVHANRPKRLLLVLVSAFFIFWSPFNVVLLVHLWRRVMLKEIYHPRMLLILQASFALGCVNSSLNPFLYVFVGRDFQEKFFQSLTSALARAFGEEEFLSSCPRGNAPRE
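Agonism was scored as beta-arrestin recruitment to ProLink-fused GPR32 in stably transfected CHO-K1 cells, giving a chemiluminescent beta-Gal signal; compounds were incubated 90 min at 37 °C.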
An asterisk follows results filed as active; i = inactive; ? = inconclusive; · = no result given; ! = not confirmed by another sample; [ ] = another dose, or the depositor's remark. Hits are enriched below; roughly 3.7% of the tested compounds scored in any of these assays. Unless noted, calls come from the whole dose curve; as a rule, active = well fitted curve in the direction sought with a large enough effect; inconclusive = small, poorly fitted or top-dose-only effect, or another doubt; inactive = no such curve, though single readings can be large; an effect the other way counts as inactive or inconclusive.

SMILES	FH mod	B2AR arrestin ag	HTT-AS promoter	HTT promoter inh	GALC G270D up	GPR32 ag
Cc1cc(NC(=O)C2CCN(S(=O)(=O)c3ccc(Br)s3)CC2)ccc1Br	-5.6%	i	-19.1%	-2.7%	i	76.4*
O=C(Nc1ccc(N(Cc2ccsc2)C(=O)Cn2nnc3ccccc32)cc1)C1CC1	-0.2%	·	·	·	·	·
Cc1ccc(CNC(=O)Cn2nc(N3CCN(c4ccccc4)CC3)ccc2=O)cc1	5.1%	i	-21.0%	-23.1%	i	32.1
COc1cc(OC)cc(C(=O)NCCc2csc(-c3ccc(C(F)(F)F)cc3)n2)c1	?	i	-30.6%	?	i	-13.8
CCOC(=O)c1c(NC(=O)c2ccc(S(=O)(=O)N3CCC(C)CC3)cc2)sc2c1CCN(CC)C2	-15.6%	i	-25.5%	?	i	-4.7
CCCc1cc(=O)[nH]c(Nc2ccc(C(=O)O)cc2)n1	·	i	·	·	·	-2.1
O=C1NC(=O)C(c2ccccc2[N+](=O)[O-])=C1Nc1ccc(O)c(Cl)c1	25.1µM*!	·	-28.2%	-18.3%	·	-9.3
Cc1ccc(C)c(Nc2nn3c(=O)c4ccc(C(=O)NCc5ccccc5)cc4nc3s2)c1	2.0%	i	-23.4%	-19.3%	i	63.1*
CC(C)c1ccc(CNc2n[nH]c(-c3ccco3)n2)cc1	6.8%	i	?	30.3%	i	35.2
CCCOc1ccc(C(=O)N2CCC(c3nc4ccccc4s3)CC2)cc1	2.9%	i	-11.2%	-10.2%[11.5 µM]	i	-0.3
CCC(=O)N1CCc2cc(S(=O)(=O)N(C)c3cccc(C)c3)ccc21	-10.4%	i	-17.0%	-15.3%	i	63.2*
CCOC(=O)CC(NC(=O)Cn1nnc(-c2ccc(Cl)cc2)n1)c1ccc(OC)cc1 (stereo unspecified)	3.3%	i	-32.3%	?	i	1.7
O=C(O)c1cc(O)c2cccc(O)c2c1O[C@@H]1O[C@H](CO)[C@@H](O)[C@H](O)[C@H]1O	-23.9%[53.3 µM]	·	·	·	·	·
COc1cc(C(=O)O)ccc1NC(=O)C1NC(CC(C)(C)C)C(C#N)(c2ccc(Cl)cc2F)C1c1cccc(Cl)c1F (stereo unspecified)	31.6µM*	·	·	·	·	·
Cc1oc(-c2ccccc2)nc1CNS(=O)(=O)c1ccc(Cl)cc1	-7.9%	i	-17.2%	-3.1%	i	115.4*
C/C=C(\C)C(=O)O[C@H]1C[C@](C)(O)[C@H]2CC=C(C)[C@H]2[C@@H]2OC(=O)[C@H](C)[C@H]21	-1.9%[53.3 µM]	·	·	·	·	·
O=C(NCc1cccc(Cl)c1)C1CCCN(c2nn3cc(-c4ccc(F)cc4)nc3s2)C1 (stereo unspecified)	-10.4%	i	-70.2%	2.51µM*	i	-16.0
COc1ccc(C(=O)Nc2nc3ccccc3n2CCOc2ccc(Cl)cc2)cc1	?	i	2.0%	16.5%	i	-25.5
Cc1cccc(N(C)S(=O)(=O)c2nnc(NC(=O)c3cccs3)s2)c1	-7.4%	i	-19.8%	-11.6%	i	73.2*
Cc1ccc(C(=O)Nc2ccc(S(=O)(=O)N(Cc3ccccc3)c3ccccc3)cc2)cc1	-19.0%	i	-35.2%	?	i	-11.5
C=CCC1=C[C@]2(OC)[C@H](C)[C@@H](c3ccc(OC)c(OC)c3)O[C@]2(OC)CC1=O	-3.3%[53.3 µM]	·	·	·	·	·
O=C(Nc1ccc(F)cc1)c1ccc(Cn2nc(N3CCN(c4ccccc4)CC3)ccc2=O)o1	-26.1%	i	-42.0%	14.1µM*	i	-2.0
O=C(Nc1cccc(C(F)(F)F)c1)c1ccc(F)c(S(=O)(=O)N2CCc3ccccc3C2)c1	?	i	-39.8%	28.2µM*	i	-9.6
Cc1ccc(NC(=O)c2oc3c(c2C)-c2[nH]ncc2CC3)c(Cl)c1	-36.9%	i	2.24µM*	74.1%	i	3.1
CCc1cccc(C)c1NC(=O)CSc1nnc(N)s1	8.6%	i	-5.9%	-8.9%	i	93.6*
SMILES	FH mod	B2AR arrestin ag	HTT-AS promoter	HTT promoter inh	GALC G270D up	GPR32 ag
COC(=O)C(NC(=O)CCc1c(C)nc2cc(-c3cccc(F)c3)nn2c1C)C(C)C (stereo unspecified)	-2.5%	i	-65.7%	11.2µM*	i	41.3
COc1cc2c(cc1Cc1cccc(Cl)c1F)c(=O)c(C(=O)O)cn2[C@H](CO)C(C)C	9.8%[53.3 µM]	·	-30.6%	?	·	·
COCCCn1c(SCc2ccccc2F)nc2c(sc3ccccc32)c1=O	-28.9%	i	-20.9%	-10.2%	31.6µM*	1.7
CC(C)c1ccc(NC(=O)C2(C)Cc3ccccc3C(=O)O2)cc1 (stereo unspecified)	-4.7%	i	26.0%	25.4%	i	78.6*
COC[C@H](C)Oc1cc(O[C@@H](C)Cc2ccccc2)cc(C(=O)Nc2ccc(C(=O)O)cn2)c1	-0.3%	·	·	·	·	·
Cc1[nH]c(/C=C2\C(=O)Nc3ccccc32)c(C)c1CCC(=O)O	-0.2%	·	·	·	·	·
NCC(CNc1nc(Nc2cccc(NC(=O)N3CCCC3)c2)ncc1I)C(=O)c1cccs1 (stereo unspecified)	-0.2%	·	·	·	·	·
CCCOc1ccccc1C(=O)N1CCC(c2nc3ccccc3s2)CC1	-19.2%	i	2.0%[11.5 µM]	?	i	104.2*
CCCCN(CC)C(=O)c1cc2c(=O)n3cccc(C)c3nc2s1	?	i	12.2%	16.4%	25.1µM*	?
CCOc1cc(CNC2CCCC2)cc(Cl)c1OCc1ccc(Cl)cc1	-5.1%	·	·	·	·	·
CCN1C(=O)c2ccccc2Sc2ccc(NC(=O)c3ccc(Cl)cc3)cc21	-1.4%	i	-5.1%	-15.2%[11.5 µM]	i	-0.4
CC(C)CCNC(=O)C1CCN(C(=O)c2cc3sccc3n2Cc2ccc(Cl)cc2)CC1	-20.9%	i	-62.1%	25.1µM*	i	-14.7
O=C(O)c1ccc(NC(=O)c2ccc(Br)c(S(=O)(=O)N3CCCC3)c2)cc1	1.6%	i	-16.2%	-7.8%	i	-12.8
Cc1ccc(-n2ccnc(NCCc3ccc(S(N)(=O)=O)cc3)c2=O)c(C)c1	2.7%	i	-24.8%	?	i	80.5*
